From PubChem BioAssay (Tox21)
Results filed as inconclusive are left out. Active and inactive are the calls of the source. Unless noted, the call rests on the fitted dose curve; in most records, active means well fitted curve in the direction sought with a large enough effect in the repeat runs; inconclusive means weak or mixed curves; inactive means no such curve, though single readings can be large; an effect the other way counts as inactive or inconclusive.

Tests used:
[1] = A CellTox Green Cytotoxicity Assay to monitor cytotoxicity in HepG2 cells - 0 hour (AID 1224882); further: nearly all actives have a fitted effect of over 35% in size
Summary of the method: (§1)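 HepG2 cells, 600/well, preincubated 5 h with CellTox Green dye, then exposed to Tox21 compounds in DMSO at 37 C for up to 40 h. Dead-cell DNA fluorescence read at the indicated time point.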

[2] = A CellTox Green Cytotoxicity Assay to monitor cytotoxicity in HepG2 cells - 32 hour (AID 1224883); further: nearly all actives have a fitted effect of over 50% in size
Summary of the method: as §1

[3] = A CellTox Green Cytotoxicity Assay to monitor cytotoxicity in HEK293 cells - 8 hour (AID 1224884); further: nearly all actives have a fitted effect of over 35% in size
Summary of the method: (§2)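 HEK293 cells, 600/well, were preincubated 5 hours and then exposed to compounds at 37 C for up to 40 hours. A cell-impermeant cyanine dye staining dead-cell DNA was read by fluorescence at 0, 8, 16, 24, 32 and 40 h time points.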

[4] = qHTS RealTime-Glo MT Cell Viability Assay in HepG2 cells - 16 hour (AID 1224885); further: nearly all actives have a fitted effect of over 50% in size
Summary of the method: (§3)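 HepG2 suspension premixed with RealTime-Glo reagents is plated at 600 cells per well and left 5 h at 37 C/5% CO2. Compounds in DMSO then go in, and bioluminescence reflecting viable cell number is recorded over 40 h.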

[5] = qHTS RealTime-Glo MT Cell Viability Assay in HEK293 cells - 24 hour (AID 1224886); further: top concentration of the series differs between compounds; nearly all actives have a fitted effect of over 50% in size
Summary of the method: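 Reads taken at 0, 8, 16, 24, 32 and 40 h from the same wells. HEK293 cells (600/well) carried RealTime-Glo reagents from seeding, with compound added after a 5 h settle at 37 C.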

[6] = qHTS RealTime-Glo MT Cell Viability Assay in HEK293 cells - 8 hour (AID 1224887); further: top concentration of the series differs between compounds; nearly all actives have a fitted effect of over 50% in size
Summary of the method: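 600 cells/well were plated with the nonlytic NanoLuc/prosubstrate reagent, pre-incubated 5 h, then given 23 nL of compound in DMSO. Incubation at 37 C for 40 h, with luminescence from viable-cell-reduced substrate read repeatedly from 0 h.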

[7] = A CellTox Green Cytotoxicity Assay to monitor cytotoxicity in HEK293 cells - 16 hour (AID 1224888); further: nearly all actives have a fitted effect of over 35% in size
Summary of the method: as §2

[8] = qHTS RealTime-Glo MT Cell Viability Assay in HepG2 cells - 0 hour (AID 1224889); further: nearly all actives have a fitted effect of over 50% in size
Summary of the method: as §3

[9] = A CellTox Green Cytotoxicity Assay to monitor cytotoxicity in HepG2 cells - 8 hour (AID 1224890); further: nearly all actives have a fitted effect of over 45% in size
Summary of the method: as §1

[10] = qHTS assay to identify small molecule antagonists of the estrogen receptor alpha (ER-alpha) signaling pathway using the BG1 cell line in the presence of 0.1 nM 17-beta-estradiol - cell viability counter screen (AID 1259241); further: nearly all actives have a fitted effect of over 40% in size
Summary of the method: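 Live-cell protease activity (CellTiter-Fluor fluorescence, 30 min) was read in the same wells after VM7Luc4E2 cells had been exposed to compounds with 0.1 nM 17beta-estradiol for 22 hr at 37C.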

[11] = qHTS assay to identify small molecule antagonists of the androgen receptor (AR) signaling pathway using the MDA cell line in the presence of 0.5 nM R1881 - cell viability counter screen (AID 1259242); further: nearly all actives have a fitted effect of over 45% in size
Summary of the method: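 MDA-kb2 cells (MMTV-luciferase, AR/GR responsive) were treated with compounds plus 0.5 nM R1881 (final) for 16 hr at 37C, 0% CO2. Viability was then read in the same wells as live-cell protease fluorescence (CellTiter-Fluor, 30 min).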

[12] = target: Androgen receptor (Homo sapiens) (UniProt P10275); assay: qHTS assay to identify small molecule antagonists of the androgen receptor (AR) signaling pathway using the MDA cell line in the presence of 0.5 nM R1881 (AID 1259243); further: nearly all actives have a fitted effect of over 50% in size
Androgen receptor (Homo sapiens), sequence (P10275 whole entry, looked up): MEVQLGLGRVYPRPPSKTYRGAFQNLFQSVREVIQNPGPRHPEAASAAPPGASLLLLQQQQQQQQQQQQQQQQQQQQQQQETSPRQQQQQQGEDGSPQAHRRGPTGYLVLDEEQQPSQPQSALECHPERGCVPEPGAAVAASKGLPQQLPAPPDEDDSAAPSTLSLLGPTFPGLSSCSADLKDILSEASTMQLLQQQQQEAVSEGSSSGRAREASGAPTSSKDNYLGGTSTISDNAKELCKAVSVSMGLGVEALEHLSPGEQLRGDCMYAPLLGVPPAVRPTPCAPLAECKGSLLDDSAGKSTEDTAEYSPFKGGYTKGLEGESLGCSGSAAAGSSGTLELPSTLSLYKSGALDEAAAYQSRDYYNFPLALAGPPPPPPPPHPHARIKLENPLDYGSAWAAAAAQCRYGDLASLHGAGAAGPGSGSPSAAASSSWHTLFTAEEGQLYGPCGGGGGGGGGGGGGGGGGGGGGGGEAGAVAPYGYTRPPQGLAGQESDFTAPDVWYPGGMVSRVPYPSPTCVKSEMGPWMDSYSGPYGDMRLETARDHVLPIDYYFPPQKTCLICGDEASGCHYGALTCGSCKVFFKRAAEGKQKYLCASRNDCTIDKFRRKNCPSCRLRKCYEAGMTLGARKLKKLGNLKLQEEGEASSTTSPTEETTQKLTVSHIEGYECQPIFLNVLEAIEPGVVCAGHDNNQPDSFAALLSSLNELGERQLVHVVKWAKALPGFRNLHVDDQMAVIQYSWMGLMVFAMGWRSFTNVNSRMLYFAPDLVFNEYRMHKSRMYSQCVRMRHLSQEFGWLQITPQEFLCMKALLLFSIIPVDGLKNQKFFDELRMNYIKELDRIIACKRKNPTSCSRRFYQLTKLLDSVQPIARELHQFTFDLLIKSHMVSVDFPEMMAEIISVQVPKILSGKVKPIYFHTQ
Summary of the method: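 MDA-kb2 cells (MMTV-luciferase, responsive to AR and GR) at 3,000/well, rested 5 h at 37C, 0% CO2, then given compounds plus 0.5 nM R1881 (final) for 16 hr. Luciferase read with ONE-Glo after 30 min at room temperature.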

[13] = qHTS assay to identify small molecule HDAC inhibitors (AID 1259364); further: top concentration of the series differs between compounds; nearly all actives have a fitted effect of over 45% in size
Summary of the method: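 Wild-type HCT-116 cells, plated overnight at 37 C, exposed to compounds 2 hr at 37 C; luminogenic HDAC-Glo substrate then added 30 min at room temperature. Luminescence reports relative endogenous class I/II HDAC activity.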

[14] = qHTS assay to identify small molecule HDAC inhibitors - cell viability counter screen (AID 1259365)
Summary of the method: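 HCT-116 (wild type), 1,500 cells/well, overnight 37C/5% CO2; compound in DMSO 2hr; CellTiter-Glo 30min RT; luminescence read.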

[15] = qHTS assay to identify small molecule agonists of the sonic hedgehog signaling (Shh) pathway - cell viability counter screen (AID 1259366); further: nearly all actives have a fitted effect of over 50% in size
Summary of the method: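 CellTiter-Fluor fluorescence read-out, 1 hr at 37C, added after 23hr compound exposure. Cells: 3T3 Gli1-Luc, an NIH/3T3 clone with stably integrated Gli1-Luc reporter, plated 4hr before compound.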

[16] = qHTS assay to identify small molecule antagonists of the sonic hedgehog signaling (Shh) pathway - cell viability counter screen (AID 1259367); further: nearly all actives have a fitted effect of over 55% in size
Summary of the method: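 After a 4 hr settling period, 3T3 Gli1-Luc cells were treated with DMSO-dissolved chemicals and conditioned medium, kept 24 hr at 37C in 5% CO2, and assayed for viability by CellTiter-Fluor fluorescence following 1 hr reagent incubation.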

[17] = qHTS assay to identify small molecule antagonists of the sonic hedgehog signaling (Shh) pathway (AID 1259369; calls by dose curve; further: nearly all actives have a fitted effect of over 45% in size)
Summary of the method: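 NIH/3T3-derived Gli1-Luc reporter cells plated 4 h, dosed with compound, then stimulated with conditioned medium for 24 h at 37 C. Firefly luciferase luminescence read after 30 min with detection reagent at room temperature.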

[18] = target: Estrogen receptor (Homo sapiens) (UniProt P03372); assay: qHTS assay to identify small molecule antagonists of the estrogen receptor alpha (ER-alpha) signaling pathway using the BG1 cell line in the presence of 0.1 nM 17-beta-estradiol (AID 1259244); further: nearly all actives have a fitted effect of over 50% in size
Estrogen receptor (Homo sapiens), sequence (P03372 whole entry, looked up): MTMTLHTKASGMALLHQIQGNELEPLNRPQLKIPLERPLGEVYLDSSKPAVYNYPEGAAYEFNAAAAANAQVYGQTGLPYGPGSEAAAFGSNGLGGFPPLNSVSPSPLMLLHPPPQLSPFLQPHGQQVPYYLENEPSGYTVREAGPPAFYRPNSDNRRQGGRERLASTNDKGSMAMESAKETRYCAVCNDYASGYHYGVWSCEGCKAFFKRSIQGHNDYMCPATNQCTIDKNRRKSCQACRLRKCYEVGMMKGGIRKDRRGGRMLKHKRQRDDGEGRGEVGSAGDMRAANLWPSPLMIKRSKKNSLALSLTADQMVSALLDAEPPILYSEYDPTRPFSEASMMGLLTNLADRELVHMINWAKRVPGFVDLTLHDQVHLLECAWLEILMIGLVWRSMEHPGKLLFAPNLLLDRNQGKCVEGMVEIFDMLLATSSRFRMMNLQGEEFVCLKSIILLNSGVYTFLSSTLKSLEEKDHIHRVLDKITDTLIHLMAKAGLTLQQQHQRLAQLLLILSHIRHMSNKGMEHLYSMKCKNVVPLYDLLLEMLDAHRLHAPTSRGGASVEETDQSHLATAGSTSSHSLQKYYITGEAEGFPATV
Summary of the method: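 VM7Luc4E2 cells (endogenous full-length ER-alpha, 4×ERE-luciferase), kept 5 days in phenol red-free, charcoal-stripped FBS medium; 4,000 cells/well. Compounds added with 0.1 nM (final) 17beta-estradiol, 22 hr at 37C; luminescence read with ONE-Glo after 30 min.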

[19] = qHTS assay to identify small molecule phospholipidosis (PLD) inducers (AID 1259344; active means well fitted curve in the direction sought with a large enough effect; an effect the other way counts as inactive or inconclusive)
Summary of the method: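 HepG2 cells grown on collagen I take up LipidTOX Red while exposed to compound for 24 h; after fixation they are imaged at 20x and pit metrics are extracted.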

[20] = qHTS assay to identify small molecule agonists of the sonic hedgehog signaling (Shh) pathway (AID 1259368; calls by dose curve;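 further: NIH/3T3-derived 3T3Gli1-Luc cells carrying a stable Gli1-driven firefly luciferase reporter; series mostly up to about 92 µM; nearly all actives have a fitted effect of over 15% in size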)
Summary of the method: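 NIH/3T3-derived 3T3Gli1-Luc cells with stably integrated Gli1-driven firefly luciferase, 2,000 cells/well, compounds added after 4 hr. Incubated 24 hr at 37C, 5% CO2; luminescence read after 30 min with luciferase reagent at room temperature.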

Measured: Potency

NC(=O)NC1N=C([O][Al])NC1=O (stereo unspecified)
inactive: [1] | [2] | [3] | [4] | [5] | [6] | [7] | [8] | [9] | [10] | [11] | [12] | [13] | [14] | [15] | [16] | [17]

CN1[C@@H]2CC[C@H]1CC(OC(=O)C(O)c1ccccc1)C2 (stereo partly specified)
inactive: [1] | [2] | [3] | [4] | [5] | [6] | [7] | [8] | [9] | [10] | [11] | [18] | [19] | [13] | [14] | [15] | [16] | [20] | [17]

COc1ccnc(CS(=O)c2nc3cc(OC(F)F)ccc3[nH]2)c1OC (stereo unspecified)
inactive: [1] | [2] | [3] | [4] | [5] | [6] | [7] | [8] | [9] | [10] | [11] | [18] | [13] | [14] | [15] | [16]

CCN(CC#N)c1cccc(C)c1
inactive: [1] | [2] | [3] | [4] | [5] | [6] | [7] | [8] | [9] | [10] | [11] | [18] | [13] | [14] | [15] | [16] | [20]

Cc1coc2ccccc2c1=O
inactive: [1] | [2] | [3] | [4] | [5] | [6] | [7] | [8] | [9] | [10] | [11] | [12] | [13] | [14] | [15] | [20] | [17]

c1ccc(Cc2ccccc2)cc1
inactive: [1] | [2] | [3] | [4] | [5] | [6] | [7] | [8] | [9] | [10] | [11] | [13] | [14] | [15] | [16] | [20] | [17]

CCOC(=O)COC(=O)c1ccccc1C(=O)OCC
inactive: [1] | [2] | [3] | [4] | [5] | [6] | [7] | [8] | [9] | [10] | [11] | [18] | [13] | [15] | [16] | [17]

CCCO[Si](OCCC)(OCCC)OCCC
inactive: [1] | [2] | [3] | [4] | [5] | [6] | [7] | [8] | [9] | [10] | [11] | [13] | [14] | [15] | [16] | [20] | [17]
